The text below walks through data of PubChem BioAssay AID1272365 (Small Molecule Screening Facility, UW Madison, 2018).

Several values for one entry are separate records, joined by “and”; a condition that tells them apart may be missing. Identical values can stand only once. Out of some 430,000 compounds screened, about 2,600 (0.6%) were called active. The sample holds actives, similar compounds and a random draw of the others, so the mix is not that of the screen. Rule as the data show it: active = inhibition mostly above about 37% (no sharp cut-off); inactive = mostly below about 20%.

In this experiment the test system is PriA–SSB C-terminal tail interaction (Klebsiella pneumoniae). In words: blocks PriA binding to SSB C-terminal tail, primary screen, biochemical, AlphaScreen (AID 1272365).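 As to inhibition: plate controls were negative control peptide for no effect and reference peptide for full effect.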 Conditions: AlphaScreen SSBct-PriA binding, biotinylated peptide; at 33 µM, stronger effect = higher value.
Regarding `N#Cc1nccnc1O[C@H]1CCCN(C(=O)c2ccc3nc[nH]c3c2)C1`, the inhibition is -19% (inactive).
Consider `O=C(Nc1cnc(-n2ccnc2)nc1)c1ccccc1Cl`, for which the inhibition is -6% (inactive).
In the case of `Cc1ccc(Cn2cc(C(=O)NN)c(=O)c3ccc(F)cc32)cc1`, the inhibition was -0.06% (inactive).
For `CCOc1ccc(-c2ccc(=O)n(CCNC(=O)C3CC3)n2)cc1`, the inhibition is 6% (inactive).
Regarding `CCc1ccccc1NC(=O)NCCOc1ccc2nnc(-c3cccc(F)c3)n2n1`, the inhibition was -4% (inactive).
For `CC(C)Sc1ccc(C(=O)Nc2nc(-c3ccccn3)cs2)cc1`, the inhibition was 50.6% (inactive).
Take `Cc1cccc(-n2cnc(C(=O)NNC(=S)Nc3ccccc3)c2)n1`: the inhibition was 66.5% (active).
Then `CC(C)CS(=O)(=O)C1CCN(C(=O)c2cccc(Oc3ccc(F)cc3)c2)CC1`, with -1% (inactive).
Consider `CCCNS(=O)(=O)c1ccc2c(c1)CCCN2C(C)=O`, for which the inhibition is -6.74% (inactive).
In the case of `CC(=O)N(C)c1ccc(OC[C@@H](O)CN(c2ccc(C)cc2)S(=O)(=O)c2ccc(C)cc2)cc1`, the inhibition was -17% (inactive).
`O=C(NCCCn1ccnc1)c1cc(-c2ccccc2)on1`: the inhibition is 2.55% (inactive).
Then `Oc1ccc(CN2CCCC2)c2cccnc12`, with 106% (active); and `COc1ccc(-c2cnc(SCC(=O)Nc3nccs3)n2-c2cccc(Cl)c2)cc1`, with -6% (inactive).
For `CCc1ccc2nc(Nc3nc4ccc(NC(C)=O)cc4s3)sc2c1`, the inhibition was 2% (inactive).
In the case of `Cn1cc(S(=O)(=O)Nc2ccc(CC(=O)N3CCOCC3)cc2)cn1`, the inhibition was 6% (inactive).
The result for `CCOC(=O)c1sc(=NC(=O)CCCSc2ccc(OC)cc2)n(C)c1C` reads 2% (inactive); that for `CC(CCC(C)C)=NNc1ccc(S(N)(=O)=O)cc1[N+](=O)[O-]`, 42.4% (active); that for `CC(=O)Nc1ccc(C(=O)N2CCc3nc4ccc(Cl)cn4c(=O)c3C2)cc1`, -7% (inactive).
Take `O=C(O)/C=C\C(=O)NCc1ccc2c(c1)OCO2`: the inhibition was -5% (inactive).
The result for `Cc1cc([N+](=O)[O-])c(NC2CCCCC2)c([N+](=O)[O-])c1` reads 80.5% (active).
The result for `C=CCn1c(N=Cc2ccc(OC)cc2)nc2ccccc21` reads 10.8% (inactive); that for `Cc1ccc2nc(C(=O)O)cc(Nc3ccc(C)c(C)c3)c2c1`, -5% (inactive); that for `COc1ccc(-c2nnc(SCC(=O)Nc3cccnc3Cl)n2C)cc1`, 2.83% (inactive).
The result for `O=C(COC(=O)c1cccc(I)c1)c1ccc(-n2nncc2-c2ccccc2)cc1` reads -4% (inactive); that for `O=C(Nc1nc(-c2ccccn2)cs1)c1ccc(-c2ccccc2)cc1`, -19% (inactive).
Consider `Cc1cc(NC(=O)CSc2nnc(-c3ccc(Cl)s3)o2)no1`, for which the inhibition is 43.9% (active) and 1% (inactive).
Then `CCOC(=O)c1c(-c2ccc(F)cc2)csc1NC(=O)CSc1n[nH]c(N)n1`, with 9% (inactive); and `COc1ccccc1C(CNC(=O)c1ccc2c(c1)OCO2)OC` (centres undefined), with -10% (inactive).
`CN(C)S(=O)(=O)c1ccc(C(=O)NCc2nnc(SCc3c(F)cccc3Cl)o2)cc1`: the inhibition is 6% (inactive) and -7% (inactive).
Then `Cc1cc(SCC(=O)Nc2ccc(OC(F)F)cc2)nc2ccccc12`, with -2% (inactive) and -21% (inactive).
Take `O=C(c1ccccc1)c1ccccc1C(=O)N1CCC(Oc2ncccc2Cl)CC1`: the inhibition was 6% (inactive).
For the compound `CS(=O)(=O)c1ccccc1C(=O)N1CCN(c2ccccc2)CC1`, the inhibition was 0% (inactive).
Take `COc1ccc(N2CCN(C(=S)Nc3ccc(C(C)=O)cc3)CC2)cc1`: the inhibition is 5% (inactive).
Then `CC(=NC1CCN(Cc2ccccc2)CC1)c1c(O)[nH]c(=O)[nH]c1=O`, with -3% (inactive); and `CON=Cc1ccc(N2CCOCC2)c([N+](=O)[O-])c1`, with -5.72% (inactive); and `O=C(O)CNC(=O)CN1C(=O)S/C(=C\C=C\c2ccccc2)C1=O`, with -12% (inactive).
The result for `O=C(CSc1nc2c(c(=O)[nH]1)CN(Cc1ccc(F)cc1)CC2)Nc1ccc(F)c(Cl)c1` reads 0% (inactive); that for `CCOC(=O)c1c(NC(=O)c2c(F)cccc2F)sc2c1CCN(C(=O)OCC)C2`, -7% (inactive) and -12% (inactive); that for `O=C(c1cc2n(n1)CCCO2)N1CCN(Cc2cccnc2)CC1`, -17% (inactive).
Consider `COc1cccc2cc(C(=O)Nc3ccc4nc(N5CCN(C)CC5)sc4c3)oc12`, for which the inhibition was -6% (active).
The result for `O=C(CSc1ccc(-c2cccnc2)nn1)NCCc1ccccc1` reads -2% (inactive).
With `c1ccc(Cc2nnc(-c3ccc4c(c3)OCCO4)o2)cc1`, the inhibition is -10% (inactive).
The result for `O=[N+]([O-])c1ccccc1NCc1ccccc1Cl` reads -2.79% (inactive).
Then `COc1ncc(Br)c2ncccc12`, with -7% (inactive); and `Cc1cc(-c2nnc(NC(=O)C(c3ccccc3)c3ccccc3)o2)n(C)n1`, with 61% (active); and `O=[N+]([O-])c1ccc(C=NN2CCN(c3ccc(Cl)cc3)CC2)cc1`, with -20.9% (inactive).
On to `CCSc1ccccc1C(=O)N1CCN(C(=O)C2CC2c2ccccc2)CC1` (centres undefined), for which the inhibition is -7% (inactive).
The result for `O=C(Nc1nnc(C2CC2)s1)c1ccccn1` reads 90.3% (active); that for `CCCN1CCCc2cc(CCNC(=O)C(=O)Nc3ccc(OC(F)(F)F)cc3)ccc21`, -6% (inactive); that for `Nc1cncc2cccnc12`, -8% (inactive).
Take `COc1cc(NC(=O)NCCc2ccc3c(c2)CCCN3C)cc(OC)c1`: the inhibition was 63% (active).
The result for `O=C(C1CC=CCC1)N1CCCC(S(=O)(=O)c2ccc(F)cc2)C1` (centres undefined) reads -14% (inactive).
Then `O=C(Nc1cnc(N2CCN(c3ccccc3)CC2)nc1)c1c(F)cccc1F`, with -6% (inactive).
`COc1cc(OC)cc(-c2noc(-c3cc(-c4cc(C)ccc4C)n[nH]3)n2)c1`: the inhibition is -13% (inactive).
Then `Cc1oc2ccc(OCc3ccccc3)cc2c1C(=O)NCc1ccco1`, with -4% (inactive).
The result for `CC(=O)c1sc(NC(=O)COc2ccc(Cl)cc2)nc1C` reads -10% (inactive); that for `COc1cc(OC)c(OC)cc1/C=C1/C(=O)NC(=N)N1C`, -14.1% (inactive); that for `CC1CCN(C(=O)Cn2c(-c3ccncc3)nc3ccccc32)CC1`, 4% (inactive).
As for `CCn1cc(NC(=O)N2CCc3ccccc32)c2ccccc21`, the inhibition was 40% (active).
As to `COc1ccc2nc(N(CCN3CCOCC3)C(=O)c3ccccc3S(C)(=O)=O)sc2c1`, the inhibition is 0% (inactive).
Then `O=C(c1ccc(S(=O)(=O)NCc2cccnc2)o1)N1CCC(Cc2ccccc2)CC1`, with 5% (inactive); and `Cc1cccc(N=C2NN=C(c3c[nH]c4ccccc34)CS2)c1`, with 48.7% (active).
For `O=C(COC(=O)c1cccc(I)c1)c1ccc([N+](=O)[O-])cc1`, the inhibition was 38% (active).
In the case of `CCOc1ccc(NC(=O)CCS(=O)(=O)c2cccc3nsnc23)cc1`, the inhibition was -12% (inactive).
For `CC(C)C(NC(=O)c1ccc([N+](=O)[O-])cc1)c1nc2ccccc2[nH]1` (centres undefined), the inhibition is -6% (inactive).
Then `CN(C)CCN(C(=O)CCOc1ccccc1)c1nc2cc3c(cc2s1)OCO3`, with 7% (inactive); and `O=C(COc1ccccc1)N1CCN(c2ccc(-c3ccco3)nn2)CC1`, with -12% (inactive); and `CN1CCN(C(=O)c2ccc(-c3ccc(Br)cc3)o2)CC1`, with 39% (active) and 2.72% (inactive).
Then `COc1ccc(S(=O)(=O)N2CCOCC2)cc1NC(=O)Cc1coc2cc(C)ccc12`, with -2.71% (inactive).
Then `COc1cccc(C(=O)N2CC(c3nc(-c4ccccn4)no3)C2)c1`, with -10% (inactive).
`CC(C)C(=NNC(=O)Nc1ccccc1)c1ccccc1`: the inhibition was -2.11% (inactive).
On to `CCCS(=O)(=O)N1CCc2ccc(NC(=O)c3ccc(Br)o3)cc2C1`, for which the inhibition is -14% (inactive).
With `COc1ccc(C(=O)CC(SCCO)c2ccc(F)cc2)cc1OC` (centres undefined), the inhibition is -1% (inactive).
Then `Cc1ccc(NC(=O)C(=O)NC[C@](C)(O)c2cccs2)cc1C`, with -4% (inactive).
The result for `CSc1cccc(-c2nnc(NC(=O)c3ccc(Cl)s3)o2)c1` reads 11% (inactive) and 4% (inactive); that for `O=C(NCc1ccco1)C(=O)Nc1c2c(nn1-c1ccc(F)cc1)CSC2`, -7% (inactive); that for `O=C(c1ccc(-n2cccc2)cc1)N1CCC[C@H](Cc2nc(-c3ccsc3)no2)C1`, 31% (active).
With `CC(=O)c1ccc(S(=O)(=O)N2CC(S(=O)(=O)c3ccc(Cl)cc3)C2)cc1`, the inhibition was -15% (inactive).
Then `O=C1c2ccccc2C(=O)c2c1cccc2N1CCN(C/C=C/c2ccccc2)CC1`, with 68.2% (active).
As to `Cc1cc(C)c(S(=O)(=O)NCCC(=O)NCc2cccnc2)cc1N(C)S(C)(=O)=O`, the inhibition was -9% (inactive).
As to `COCCn1c(SCc2nc(-c3ccc(F)cc3)no2)nc2ccsc2c1=O`, the inhibition is -36% (inactive).
In the case of `COc1cccc2c1C(=O)c1c(O)c3c(c(O)c1C2=O)CC(O)(C(C)=NNC(=O)c1ccc(Cl)c(Cl)c1)CC3OC1CC(N)C(O)C(C)O1` (centres undefined), the inhibition is 57.5% (active).
For `Cc1cc(=O)[nH]c(-n2ncc(C(=O)Nc3ccc(OC(F)(F)F)cc3)c2C)n1`, the inhibition was -10% (inactive).
Turning to `Brc1c(-c2ccccc2)nc2n1CCC2`, the inhibition was 57% (active).
The result for `COc1ccc(/C=N/Nc2ccccc2[N+](=O)[O-])c(C(=O)O)c1OC` reads “inactive”.
For the compound `CCCCC[n+]1ccn(C2=C([O-])c3ccccc3C(=O)C2=NS(=O)(=O)c2ccccc2)c1`, the inhibition was -14.3% (inactive).
Then `Cc1c(NC(=O)COc2cccc(OCCC(C)C)c2)c(=O)n(-c2ccccc2)n1C`, with -3% (inactive); and `Cc1cccc(OCCNC(=S)NC(=O)c2cccnc2)c1`, with 1.76% (inactive).
Then `COc1ccc(OC)c(C(=O)Nc2ccc3nc(N4CCN(C)CC4)sc3c2)c1`, with 6% (inactive) and -21% (inactive).
Then `COc1ccc(C)cc1NC(=O)Cc1csc(NS(=O)(=O)c2ccccc2)n1`, with 6% (inactive); and `Cc1ccc(OCc2ccc(-c3nc(C#N)c(N4CCCCCC4)o3)o2)cc1`, with 39.5% (inactive); and `CN(C)c1ccc(/C=N\NC(=O)c2ccccc2O)cc1`, with -18% (inactive).
Take `Cc1cc(-c2csc(Nc3ccccn3)n2)c(C)o1`: the inhibition is 2% (inactive).
The result for `COc1ccc(OC)c(Nc2nc(CC(=O)Nc3nc4ccccc4s3)cs2)c1` reads 38% (active).

What is called inhibition is the change of the read-out against control, counted positive when it falls.
